Screening results from PubChem.
Most compounds without a hit are left out; they make up all but 5.5% or so of the library.
CBFb RUNX1 block = CBF-beta/RUNX1 interaction disruption; Q01196+Q13951; AlphaScreen CBFb-His/RUNX1-biotin binding, biochemical; Potency, µM (series often up to 59.8 µM), inactives show at the top dose activity, negative = inhibition, hits mostly inhibitors; 230,000 tested, under 10 active; AID 1477; note: % of control where 0% means no effect
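AlphaScreen proximity signal reports loss of binding between His-tagged CBF-beta and biotin-labelled RUNX1, each at 30 nM. Proteins are pre-associated for 20 minutes, compounds added for 15 minutes, then beads for 90 minutes, all at ambient temperature.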
MBNL1 CUG block = blocks human MBNL1 binding to CUG repeat RNA; Q9NR56; TR-FRET MBNL1-His/biotin-(CUG)12 binding, 665/545 ratio; Potency, µM (titrated, usually from 57.5 µM), for the others: at the highest dose activity change, negative = inhibition, usual class: inhibitors; actives 0.036% (n = 280,000); active = well fitted inhibition curve with a large enough effect in the signal ratio, with a control signal flat, not every such curve was filed as active; inconclusive = small, poorly fitted or top-dose-only effect, or effect the other way, or a change in a side signal; inactive = no such curve, though single readings can be large or run the other way; the % refers to the signal ratio; note: potency is the fitted concentration of half-maximal effect; % is set by controls: 0 for no effect and ±100 for the full control effect
Target sequence (Q9NR56 whole entry, looked up): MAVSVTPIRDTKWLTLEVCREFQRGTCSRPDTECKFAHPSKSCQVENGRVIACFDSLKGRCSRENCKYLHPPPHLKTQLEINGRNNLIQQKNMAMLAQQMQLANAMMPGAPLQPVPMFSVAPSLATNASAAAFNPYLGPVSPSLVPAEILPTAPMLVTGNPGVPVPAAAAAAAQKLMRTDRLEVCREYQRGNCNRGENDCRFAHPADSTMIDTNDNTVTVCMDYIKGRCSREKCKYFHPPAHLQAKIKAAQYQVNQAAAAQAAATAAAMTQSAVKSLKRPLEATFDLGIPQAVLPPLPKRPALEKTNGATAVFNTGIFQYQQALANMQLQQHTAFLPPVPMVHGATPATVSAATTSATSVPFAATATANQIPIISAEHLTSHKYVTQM
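MBNL1-His + Biotin-(CUG)12, cpd titration 92 nM–58 uM; Tb anti-His Ab 0.055 ng/ul, SA-XL665 5 nM (final); 60 min RT; ratiometric 665/545 nm, Ex 340 nm; normalized to buffer and full-complex controls.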
RORgamma inh = blocks mouse ROR gamma transcriptional activity; actives 5.4% (n = 310,000); Potency, µM (highest dose often 53.6 µM), for inactives: at the top dose activity change, negative = inhibition, hits mostly inhibitors; Drosophila S2 Gal4-RORgamma UAS-luciferase reporter, 20 h; note: potency is the fitted concentration of half-maximal effect; % is set by controls: 0 for no effect and ±100 for the full control effect; nearly all actives have a fitted effect of over 60% in size
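A Gal4/UAS one-hybrid system in insect cells: metallothionein-promoter Gal4–ROR gamma fusion plus Photinus luciferase reporter. Copper sulfate 700 uM final, 20 hr ambient incubation, luminescent detection after 10 min with reagent.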
CtBP-E1A blk = blocks the CtBP interaction with E1A | AlphaScreen GST-E1A/His-CtBP binding, 1536-well; hits give low values | activity change, % (no concentration beside the values) | actives 0.49% (n = 340,000) | AID 651724; in the data active = activity change below about -65%; inconclusive = mostly about -30% to -63%; note: % is set by controls: 0 for no effect and ±100 for the full control effect
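AlphaScreen with 125 nM GST-E1A and 125 nM His-CtBP (5X stocks) in Tris pH 8.0, 300 mM NaCl, BSA, Tween 20, TCEP. Compounds preincubated 2 h at 37 deg C, then glutathione donor/nickel acceptor beads added for 1 h at 37 deg C in dark.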
Gal4-VP16 FLuc = counter-screen for ROR gamma inhibitors: Gal4-VP16 reporter | Drosophila S2 Gal4-VP16 UAS-luciferase, luminescence, 20 h | AID 2546 | actives 3.5% (n = 310,000) | Potency, µM (titrated, usually from 53.6 µM), inactives show at the top dose activity, negative = inhibition, most hits filed as inhibitors;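 note: Gal4-VP16 expression switched on by copper sulfate through the metallothionein promoter; potency is the fitted concentration of half-maximal effect; % is set by controls: 0 for no effect and ±100 for the full control effect; nearly all actives have a fitted effect of over 50% in size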
Six1-Eya2 blk = blocks human Six1 binding to Eya2 | AlphaScreen GST-Six1/His-Eya2 binding, biochemical; hits give low values | activity change, % (concentration not given with the values) | actives 0.56% (n = 360,000) | AID 651725; in the data active = activity change below about -65%; inconclusive = mostly about -30% to -63%; note: % is set by controls: 0 for no effect and ±100 for the full control effect
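AlphaScreen with GST-Six1 and His-Eya2 (5X mix: 250 nM and 500 nM), glutathione donor and nickel acceptor beads; buffer 50 mM Tris pH 8.0, 300 mM NaCl, 1 mM TCEP; 1 h at 37 C in the dark.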
Numbers without * were called inactive; u = inconclusive; x = no result given; [ ] = remark or other dose. Unless noted, calls come from the whole dose curve; as a rule, active = well fitted curve in the direction sought with a large enough effect; inconclusive = small, poorly fitted or top-dose-only effect, or another doubt; inactive = no such curve, though single readings can be large; an effect the other way counts as inactive or inconclusive.

SMILES	CBFb RUNX1 block	MBNL1 CUG block	RORgamma inh	CtBP-E1A blk	Gal4-VP16 FLuc	Six1-Eya2 blk
Cc1ccc2oc(-c3cccc(N)c3)nc2c1	-4%	2%	11µM*	-14	u	3
Cc1cccc(NC(=S)N2CCN(S(=O)(=O)c3ccc(F)cc3)CC2)c1	x	-8%	13µM*	2	-16%	-1
CCC1(c2ccc(F)cc2)NC(=O)N(CC(=O)Nc2ccc(N3CCCCC3)cc2)C1=O (stereo unspecified)	x	x	x	u	x	-22
CCOC(=O)C1=C(C)N(CC)C(=S)NC1c1ccccc1OC(F)F (stereo unspecified)	-10%	3%	2µM*	11	u	10
NNC(=S)NCc1cccnc1	-2%	-4%	8.9µM*	11	u	5
COc1ccc(C=O)cc1CSc1ccccn1	5%	-8%	-3%	12	4%	1
COc1ccc2sc(NC(=O)c3ccco3)nc2c1	4%	-6%	10µM*	17	u	-1
Cc1ccc(C(=O)N(Cc2nc3ccccc3c(=O)[nH]2)C2CCCC2)cc1	-2%	3%	-25%	-2	7.1µM*	1
Cc1nnc(N/N=C/c2ccccc2O)n1N	-26%	4%	1.3µM*	-87*	u	-78*
O=C(Nc1ccc(Cl)c([N+](=O)[O-])c1)c1ccc(NCCCN2CCOCC2)c([N+](=O)[O-])c1	5%	12%	5µM*	6	u	-1
O=C(NCCN1CCCCC1)Nc1cccc(F)c1	x	0%	-2%	7	4%	6
CN(C)CCNC(=O)/C(=C/c1ccc(-c2cccc(Cl)c2)o1)NC(=O)c1ccccc1	-7%	x	3.2µM*	1	u	1
COC(=O)N1CCCCC1c1cc(C(=O)Nc2ccc(OC)cc2C)no1 (stereo unspecified)	x	x	x	-5	x	2
CCOc1ccc2nc(NC(=O)c3cccc(-c4cc5ccccc5oc4=O)c3)sc2c1	3%	x	11µM*	-8	11µM*	13
Nc1nnc(SCC(=O)Nc2sc3c(c2C(=O)c2ccccc2)CCCC3)s1	4%	x	22µM*	-8	u	-20
Cc1ccccc1OCC(=O)NNC(=S)NC(=O)c1ccco1	-5%	-9%	13µM*	-4	u	-4
CCOC(=O)N1CCN(C(=O)c2ccc3c(=O)n(Cc4ccc(Cl)cc4)c(=S)[nH]c3c2)CC1	0%	-4%	5.6µM*	-19	u	-2
COc1ccc(C(=O)NCc2nc3ccccc3[nH]2)cc1OC	4%	0%	-5%	2	7%	6
Cc1cccc(/C=N/Nc2nncc3ccccc23)c1	-6%	3%	2.5µM*	-18	20µM*	-12
O=C(CN1CCN(c2ccc(O)cc2)CC1)NCC(=O)Nc1ccc(F)c(F)c1F	x	x	x	x	x	-3
CC(C)(C)C(=O)N/C(N)=N/c1nc2ccccc2o1	3%	x	4µM*	0	u	4
O=C(CSc1nnc(NC(=O)c2c(F)cccc2F)s1)NCc1ccc(F)cc1	x	x	x	-3	x	27
CC1(C(=O)NS(=O)(=O)c2ccccc2)CCN1C(=O)CC1CC1 (stereo unspecified)	x	x	x	0	x	-2
CC(C)CN1CC[C@@]2(CCCN(C(=O)c3cc(C(F)(F)F)cc(C(F)(F)F)c3)C2)C1	x	x	5%	x	-12%	x
COc1ccc(NC(=S)NCC(c2ccco2)N2CCCC2)cc1 (stereo unspecified)	-1%	-13%	u	-22	-6%	-2
SMILES	CBFb RUNX1 block	MBNL1 CUG block	RORgamma inh	CtBP-E1A blk	Gal4-VP16 FLuc	Six1-Eya2 blk
COc1ccc(CNC(=O)CCN2C(=S)NC(C)(C)CC2C)cc1 (stereo unspecified)	2%	-7%	u	-1	13%	0
CC(=O)Nc1ccc(S(=O)(=O)N2CCNC(=O)C2)cc1	x	x	x	8	x	7
Cc1c(C)c2c(c(C)c1O)CCC(C)(CCCC(C)CCCC(C)CCCC(C)C)O2 (stereo unspecified)	11%	x	-7%	x	4%	x
COc1ccccc1CNC(=O)C1CCCC1	x	-13%	10%	8	-2%	8
COc1ccccc1OC(C)C(=O)Nc1ccccc1C(=O)NCc1cccnc1 (stereo unspecified)	x	2%	14%	4	-14%	29
CCN(CC(=O)NC(=O)NCc1ccco1)Cc1nc2ccccc2c(=O)[nH]1	24%	-1%	0.56µM*	-29	1.1µM*	-14
NS(=O)(=O)c1ccc(NC(=S)NCc2ccccc2Cl)cc1	1%	u	-2%	0	18%	4
COc1cccc(C=Cc2nccc3ccccc23)c1OC	x	x	x	-18	x	11
CCc1ccc(NC(=S)Nn2cnnc2)cc1	6%	-4%	1.1µM*	7	0%	14
N=c1c2c3c(sc2ncn1CCCO)CCCC3	-3%	1%	31%	1	-1%	-5
CCOC(=O)c1c(NC(=S)Nc2ccccc2)sc2c1CCN(CCc1ccccc1)C2	-7%	u	-8%	x	1%	x
Cc1nc2ccc(NS(=O)(=O)c3ccc(F)c(C)c3)cc2[nH]1	x	-7%	u	x	7.1µM*	-1
O=C(N/N=C1/CC(c2ccccc2)Oc2ccccc21)C1CC1 (stereo unspecified)	1%	x	11µM*	19	-15%	2
CCN1CSC(=S)N(Cc2ccc(OC)cc2)C1	2%	0%	14µM*	-2	13µM*	0
CN(C)S(=O)(=O)c1cccc(NC(=O)c2ccc3nccnc3c2)c1	7%	u	u	-20	-5%	-15
S=C(Nc1ccc(Br)cc1Cl)NN1CCOCC1	1%	-4%	3.5µM*	-8	18µM*	-7
Oc1ccc(O)c(Cc2nc3ccccc3[nH]2)c1	-16%	2%	16µM*	-3	-29%	1
Cc1ccc(-n2c(SCC(N)=O)nc3c(c2=O)C2(CCCC2)Cc2ccccc2-3)cc1	-6%	6%	27%	-4	u	-13
